Measurements published in PubChem BioAssay (NCATS).
Results filed as inconclusive are left out. A call without a number means that no potency is given here. Activity calls are given as the source filed them. Unless noted, calls come from the whole dose curve; as a rule, active = well fitted curve in the direction sought with a large enough effect; inconclusive = small, poorly fitted or top-dose-only effect, or another doubt; inactive = no such curve, though single readings can be large; an effect the other way counts as inactive or inconclusive.

Key:
[1] = Cytometric Cell-Based qHTS for Inhibitors of the mTORC1 Signaling Pathway in MEF (Tsc2-/-, p53-/-) Cells (AID 2660);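 note: Tsc2 and p53 null MEFs carrying empty vector with compound for 24 h; percent of cells above a phospho-rpS6 to PI ratio cutoff in each well; series mostly up to about 38 µM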
In short: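 Immunofluorescence qHTS of rpS6 Ser235/236 phosphorylation: MEFs (Tsc2-/-, p53-/-) treated 24 h, 37 C, in DMEM + 10% FBS. Alexa-488 signal normalized to PI count, referenced to rapamycin (7.5 nM) and DMSO; PI cell number recorded for viability.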

[2] = High Content Imaging Cell-Based qHTS for Inhibitors of the mTORC1 Signaling Pathway in MEF (Tsc2-/-, p53-/-) Cells (AID 2666);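 note: percent of cells scored positive for phospho-rpS6 Ser235/236 immunostaining by imaging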
In short: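 MEF Tsc2-/- p53-/- (empty vector), DMEM/10% FBS; cpd 24 h 37 °C; PFA fix, Alexa-488 p-rpS6 S235/236 Ab, Hoechst; imaged; rapamycin-defined inhibition; % positive cells/well.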

[3] = High Content Imaging Cell-Based qHTS for Inhibitors of the mTORC1 Signaling Pathway in MEF Cells (AID 2667); note: potency is the fitted concentration of half-maximal effect
In short: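 Read-out is the share of phospho-rpS6-positive cells per well, from Hoechst-normalized Alexa-488 Ser235/236 staining imaged on IN Cell. Cells: WT Tsc2-expressing Tsc2-/-, p53-/- MEFs exposed to compound for 24 hrs.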

[4] = Cytometry Cell-Based qHTS for Inhibitors of the mTORC1 Signaling Pathway in MEF cells (AID 2668); note: potency is the fitted concentration of half-maximal effect
In short: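 Pathway inhibition in WT Tsc2-rescued Tsc2-/-, p53-/- MEFs is measured as the Alexa-488 phospho-rpS6 to propidium iodide intensity ratio after 24 hrs of compound at 37 degree Celsius. PI-stained cell number gives viability.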

[5] = Validation screen for inhibitors of Lassa infection (AID 463096; calls by dose curve; note: potency is the fitted concentration of half-maximal effect)
[6] = Validation screen for small molecules that induce DNA re-replication in MCF 10A normal breast cells (AID 463097); note: nearly all actives have a fitted effect of over 60% in size; note: potency is the fitted concentration of half-maximal effect
In short: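 DNA re-replication was detected as a rise in nuclei with elevated Hoechst fluorescence after a 48 hr compound exposure of MCF 10A cells at 37 C.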

[7] = target: Ubiquitin carboxyl-terminal hydrolase 2 (Homo sapiens) (UniProt O75604); assay: qHTS Validation Assay for Inhibitors of Ubiquitin-specific Protease USP2a Using CHOP2 as the Reporter (AID 463106)
Ubiquitin carboxyl-terminal hydrolase 2 (Homo sapiens), sequence (O75604 whole entry, looked up): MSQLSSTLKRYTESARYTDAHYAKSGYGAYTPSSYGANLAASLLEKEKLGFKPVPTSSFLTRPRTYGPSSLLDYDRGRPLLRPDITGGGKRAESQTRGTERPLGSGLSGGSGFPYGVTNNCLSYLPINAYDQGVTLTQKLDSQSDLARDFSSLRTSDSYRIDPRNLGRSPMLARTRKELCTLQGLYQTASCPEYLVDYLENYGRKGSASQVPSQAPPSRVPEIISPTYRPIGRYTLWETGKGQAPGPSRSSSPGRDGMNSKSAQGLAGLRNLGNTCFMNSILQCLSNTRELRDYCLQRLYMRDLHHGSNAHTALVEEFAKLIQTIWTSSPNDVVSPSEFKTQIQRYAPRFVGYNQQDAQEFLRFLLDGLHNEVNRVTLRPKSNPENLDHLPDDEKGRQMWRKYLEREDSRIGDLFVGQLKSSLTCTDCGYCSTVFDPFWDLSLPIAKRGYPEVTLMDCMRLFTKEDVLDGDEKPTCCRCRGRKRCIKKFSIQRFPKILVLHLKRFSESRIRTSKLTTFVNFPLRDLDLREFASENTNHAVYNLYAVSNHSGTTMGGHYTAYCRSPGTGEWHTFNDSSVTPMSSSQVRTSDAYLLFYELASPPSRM
In short: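 Fluorescence read-out at Ex 485nm/Em 531nm after 60min RT, following addition of 25nM Ub-CHOP2 plus 25nM reporter substrate to USP2 core (10nM) pretreated 30min with compound. Data normalized to NEM full inhibition; concentration-response curves fitted.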

[8] = target: DNA polymerase III PolC-type (Bacillus subtilis (strain 168)) (UniProt P13267); assay: qHTS Validation Assay for the Inhibitors of DNA Replication in Gram-Positive Bacteria (AID 485295);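 note: reconstituted holoenzyme with PolC plus beta clamp SSB and primase; PicoGreen fluorescence of double-stranded DNA made on primed circular M13 template; series mostly up to about 57 µM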
DNA polymerase III PolC-type (Bacillus subtilis (strain 168)), sequence (P13267 whole entry, looked up): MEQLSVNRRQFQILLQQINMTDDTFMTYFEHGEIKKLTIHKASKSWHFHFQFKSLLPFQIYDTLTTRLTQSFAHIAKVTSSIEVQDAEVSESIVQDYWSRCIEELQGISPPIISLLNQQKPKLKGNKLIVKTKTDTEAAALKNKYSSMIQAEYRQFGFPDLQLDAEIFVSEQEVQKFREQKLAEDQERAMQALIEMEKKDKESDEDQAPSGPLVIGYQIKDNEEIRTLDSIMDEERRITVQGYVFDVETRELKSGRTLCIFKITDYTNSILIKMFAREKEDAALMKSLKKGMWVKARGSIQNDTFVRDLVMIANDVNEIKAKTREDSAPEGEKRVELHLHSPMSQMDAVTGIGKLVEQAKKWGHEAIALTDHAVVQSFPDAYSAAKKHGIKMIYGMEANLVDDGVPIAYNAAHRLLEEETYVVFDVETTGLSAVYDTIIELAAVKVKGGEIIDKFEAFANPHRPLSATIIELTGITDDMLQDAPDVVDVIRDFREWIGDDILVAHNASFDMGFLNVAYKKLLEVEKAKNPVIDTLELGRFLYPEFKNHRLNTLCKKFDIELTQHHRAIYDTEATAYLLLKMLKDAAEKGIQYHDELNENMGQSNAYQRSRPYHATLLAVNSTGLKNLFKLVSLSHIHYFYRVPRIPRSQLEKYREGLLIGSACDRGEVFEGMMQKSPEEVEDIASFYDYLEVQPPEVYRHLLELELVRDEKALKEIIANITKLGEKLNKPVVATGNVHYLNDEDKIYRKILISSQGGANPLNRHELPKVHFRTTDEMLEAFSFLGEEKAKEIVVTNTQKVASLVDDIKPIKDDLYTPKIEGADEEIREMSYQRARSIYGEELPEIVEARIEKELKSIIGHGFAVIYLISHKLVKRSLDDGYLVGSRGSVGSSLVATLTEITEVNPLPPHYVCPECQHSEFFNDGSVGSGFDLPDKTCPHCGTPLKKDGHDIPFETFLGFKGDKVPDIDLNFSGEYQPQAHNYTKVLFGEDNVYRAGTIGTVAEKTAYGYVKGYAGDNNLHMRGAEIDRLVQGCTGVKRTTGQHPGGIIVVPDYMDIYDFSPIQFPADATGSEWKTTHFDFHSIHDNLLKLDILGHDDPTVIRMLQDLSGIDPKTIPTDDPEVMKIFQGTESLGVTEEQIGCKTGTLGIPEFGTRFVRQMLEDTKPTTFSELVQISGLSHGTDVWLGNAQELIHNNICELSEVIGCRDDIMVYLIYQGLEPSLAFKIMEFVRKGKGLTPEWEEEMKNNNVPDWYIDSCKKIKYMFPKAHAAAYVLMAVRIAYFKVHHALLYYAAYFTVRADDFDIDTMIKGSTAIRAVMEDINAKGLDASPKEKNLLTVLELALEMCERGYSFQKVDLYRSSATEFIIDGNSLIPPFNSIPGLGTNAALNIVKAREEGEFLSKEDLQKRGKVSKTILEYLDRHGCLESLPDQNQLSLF
In short: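 Primed replication of single-stranded M13Gori by a four-protein B. subtilis holoenzyme is measured at room temperature. Double-stranded product is quantified by PicoGreen fluorescence after an EDTA stop; inhibition is scaled between DMSO and EDTA controls.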

[9] = target: Tumor susceptibility gene 101 protein (Homo sapiens) (UniProt Q99816); assay: qHTS Validation Assay for Iinhibitors of HIV-1 Budding by Blocking the Interaction of PTAP/TSG101 (AID 485342; calls by dose curve)
Tumor susceptibility gene 101 protein (Homo sapiens), sequence (Q99816 whole entry, looked up, the tested form may be a part): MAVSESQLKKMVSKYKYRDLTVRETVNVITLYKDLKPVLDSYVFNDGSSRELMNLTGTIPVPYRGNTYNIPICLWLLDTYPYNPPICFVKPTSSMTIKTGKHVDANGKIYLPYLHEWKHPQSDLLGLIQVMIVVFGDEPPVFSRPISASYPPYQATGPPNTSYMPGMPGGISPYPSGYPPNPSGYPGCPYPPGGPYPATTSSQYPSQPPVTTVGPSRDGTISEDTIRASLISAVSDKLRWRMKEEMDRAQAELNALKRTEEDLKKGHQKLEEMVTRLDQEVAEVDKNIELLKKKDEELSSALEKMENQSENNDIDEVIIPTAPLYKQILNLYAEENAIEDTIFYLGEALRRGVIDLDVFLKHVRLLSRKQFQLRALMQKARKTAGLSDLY
In short: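 Fluorescence anisotropy measured PTAP-Tsg101 interaction. Final concentrations were 10 uM protein domain and 50 nM labeled peptide, equilibrated 20 min at room temperature.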

[10] = target: Beta-2 adrenergic receptor (Homo sapiens) (UniProt P07550); assay: qHTS validation assay of beta-arrestin-biased ligands of beta2-adrenergic receptor (AID 485366)
Beta-2 adrenergic receptor (Homo sapiens), sequence (P07550 whole entry, looked up): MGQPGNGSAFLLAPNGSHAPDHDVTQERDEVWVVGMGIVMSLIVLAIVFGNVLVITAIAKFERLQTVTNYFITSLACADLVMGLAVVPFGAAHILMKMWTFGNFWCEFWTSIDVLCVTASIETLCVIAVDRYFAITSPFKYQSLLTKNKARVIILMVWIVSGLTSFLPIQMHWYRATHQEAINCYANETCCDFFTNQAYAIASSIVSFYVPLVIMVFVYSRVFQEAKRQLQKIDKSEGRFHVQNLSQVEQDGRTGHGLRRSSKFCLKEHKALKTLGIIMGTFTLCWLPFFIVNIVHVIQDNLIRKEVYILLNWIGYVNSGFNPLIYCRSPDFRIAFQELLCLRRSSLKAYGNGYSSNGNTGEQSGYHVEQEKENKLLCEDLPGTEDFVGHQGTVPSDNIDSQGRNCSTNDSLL
In short: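 Agonism was measured as beta-arrestin recruitment to recombinant beta2-AR, releasing tTA to drive luciferase. Cells were exposed for 18 hr at 37 degrees C to a series up to 46 microM. %Activity from corrected luminescence gave concentration-response curves.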

[11] = Quantitative high throughput screen for delayed death inhibitors of the malarial parasite plastid, 96 hour incubation (AID 488745); note: nearly all actives have a fitted effect of over 70% in size; note: potency is the fitted concentration of half-maximal effect
In short: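 Two-generation (96 h) exposure of luciferase-reporter P. falciparum in erythrocytes, 2% hematocrit, 0.1% parasitemia final, 37 C, 5% CO2, RPMI 1640 with 0.5% Albumax. Growth inhibition scored by reduced luminescence.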

[12] = Quantitative high throughput screen for delayed death inhibitors of the malarial parasite plastid, 48 hour incubation (AID 488752); note: nearly all actives have a fitted effect of over 65% in size; note: potency is the fitted concentration of half-maximal effect
In short: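 Cultures: infected erythrocytes at final 2% hematocrit and 0.1% parasitemia in Albumax-supplemented RPMI. Parasites express integrated firefly luciferase. Incubation with compound lasts 48 h before luminescent detection of remaining reporter activity.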

[13] = target: M-phase phosphoprotein 8 (Homo sapiens) (UniProt Q99549); assay: qHTS Validation Assay for Inhibitors for MPP8 Chromodomain Interactions with Methylated Histone Tails (AID 488949); note: nearly all actives have a fitted effect of over 55% in size; note: potency is the fitted concentration of half-maximal effect
M-phase phosphoprotein 8 (Homo sapiens), sequence (Q99549 whole entry, looked up): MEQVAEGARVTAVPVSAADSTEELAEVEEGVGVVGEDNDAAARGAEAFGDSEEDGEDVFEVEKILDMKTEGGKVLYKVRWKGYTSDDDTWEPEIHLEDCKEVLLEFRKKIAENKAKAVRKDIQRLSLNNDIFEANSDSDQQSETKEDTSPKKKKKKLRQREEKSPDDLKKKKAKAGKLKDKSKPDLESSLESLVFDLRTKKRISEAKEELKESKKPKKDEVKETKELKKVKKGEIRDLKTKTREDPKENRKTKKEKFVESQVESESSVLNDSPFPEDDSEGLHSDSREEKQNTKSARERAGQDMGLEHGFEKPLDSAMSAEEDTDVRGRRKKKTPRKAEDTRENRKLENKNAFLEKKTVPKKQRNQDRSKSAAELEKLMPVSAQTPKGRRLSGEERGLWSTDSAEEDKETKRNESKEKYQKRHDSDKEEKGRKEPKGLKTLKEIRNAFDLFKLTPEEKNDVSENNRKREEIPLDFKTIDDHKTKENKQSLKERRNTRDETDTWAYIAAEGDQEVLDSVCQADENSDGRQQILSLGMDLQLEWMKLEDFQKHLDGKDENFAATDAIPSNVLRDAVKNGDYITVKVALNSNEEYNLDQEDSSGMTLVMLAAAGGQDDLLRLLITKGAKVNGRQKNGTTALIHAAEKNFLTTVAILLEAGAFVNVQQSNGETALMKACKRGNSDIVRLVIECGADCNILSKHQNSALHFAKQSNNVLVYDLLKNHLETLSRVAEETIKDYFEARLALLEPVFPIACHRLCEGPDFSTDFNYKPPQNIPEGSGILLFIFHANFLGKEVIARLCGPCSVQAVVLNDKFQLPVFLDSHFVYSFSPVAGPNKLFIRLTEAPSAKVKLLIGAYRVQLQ
In short: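 Disruption of the preformed MPP8–trimethyl-H3K9 peptide complex (both 50 nM, 30 min, RT) is measured after 30 min compound exposure, using AlphaScreen proximity beads; aurintricarboxylic acid titration serves as plate control.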

[14] = qHTS Validation Assay to Find Inhibitors of Chronic Active B-Cell Receptor Signaling (AID 485345; active = well fitted curve in the direction sought with a large enough effect in the main read-out, with a control signal flat, not every such curve was filed as active)
In short: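 TMD8 ABC-DLBCL cells stably carrying doxycycline-inducible IkappaBalpha–green luciferase fusion plus unfused red luciferase; compounds 46 uM to 3 nM, 4 h at 37C with doxycycline. Corrected green/red luminescence ratio normalized to 10 uM MG-132 and basal cell wells; curves fitted.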

[15] = target: ATP-dependent 6-phosphofructokinase (Trypanosoma brucei brucei) (UniProt O15648); assay: qHTS Validation Assay to Find Inhibitors of T. brucei phosphofructokinase (AID 485368)
In short: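 ADP-Glo luminescence, two-step: residual ATP depleted, then ADP converted to ATP for luciferase. Enzyme 1.25 nM, F6P 0.5 mM, ATP 0.1 mM, pH 8.0 TEA buffer, 45 min RT. Curves fitted and classed by quality and efficacy.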

[16] = target: Thioredoxin reductase 1, cytoplasmic (Rattus norvegicus) (UniProt O89049); assay: qHTS Assay for Substrates of Mammalian Selenoprotein Thioredoxin Reductase 1 (TrxR1) (AID 488772);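 note: series mostly up to about 57 µM; a drop in NADPH fluorescence below the no-compound background marks a TrxR1 substrate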
Thioredoxin reductase 1, cytoplasmic (Rattus norvegicus), sequence (O89049 whole entry, looked up): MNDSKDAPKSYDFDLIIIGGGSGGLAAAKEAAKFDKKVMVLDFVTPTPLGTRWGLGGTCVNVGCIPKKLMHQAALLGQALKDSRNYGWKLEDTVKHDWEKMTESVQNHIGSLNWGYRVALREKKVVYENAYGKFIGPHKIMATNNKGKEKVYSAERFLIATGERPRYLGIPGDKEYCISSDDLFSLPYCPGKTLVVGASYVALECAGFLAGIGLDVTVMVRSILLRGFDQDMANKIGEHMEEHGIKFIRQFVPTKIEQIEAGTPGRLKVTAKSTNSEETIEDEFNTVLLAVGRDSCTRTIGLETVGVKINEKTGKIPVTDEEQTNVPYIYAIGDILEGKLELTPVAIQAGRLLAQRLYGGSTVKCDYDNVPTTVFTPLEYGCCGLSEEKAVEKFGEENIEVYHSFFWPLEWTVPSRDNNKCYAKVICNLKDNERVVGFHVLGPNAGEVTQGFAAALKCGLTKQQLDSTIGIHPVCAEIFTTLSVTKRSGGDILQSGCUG
In short: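 In this dual-purpose format, potential substrates are identified from the first fluorescence read after selenite addition, not from the 8-minute delta. Rat enzyme is preincubated with NADPH and then with compound at ~22 deg C.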

[17] = target: Thioredoxin reductase 1, cytoplasmic (Rattus norvegicus) (UniProt O89049); assay: qHTS Assay for Inhibitors of Mammalian Selenoprotein Thioredoxin Reductase 1 (TrxR1) (AID 488773); settings: Potency: inhibition;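 note: drop in NADPH fluorescence over an 8 min run after selenite addition; series mostly up to about 57 µM; nearly all actives have a fitted effect of over 40% in size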
In short: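 Inhibition is scored from the loss of NADPH fluorescence between first and last reads of an 8-min kinetic run. Selenite (400 uM) was the substrate, added after 15 min compound preincubation at room temperature.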

[18] = target: Flap endonuclease 1 (Homo sapiens) (UniProt P39748); assay: qHTS Validation Assay for the Inhibitors of Human Flap endonuclease 1 (FEN1) (AID 488816)
Flap endonuclease 1 (Homo sapiens), sequence (P39748 whole entry, looked up): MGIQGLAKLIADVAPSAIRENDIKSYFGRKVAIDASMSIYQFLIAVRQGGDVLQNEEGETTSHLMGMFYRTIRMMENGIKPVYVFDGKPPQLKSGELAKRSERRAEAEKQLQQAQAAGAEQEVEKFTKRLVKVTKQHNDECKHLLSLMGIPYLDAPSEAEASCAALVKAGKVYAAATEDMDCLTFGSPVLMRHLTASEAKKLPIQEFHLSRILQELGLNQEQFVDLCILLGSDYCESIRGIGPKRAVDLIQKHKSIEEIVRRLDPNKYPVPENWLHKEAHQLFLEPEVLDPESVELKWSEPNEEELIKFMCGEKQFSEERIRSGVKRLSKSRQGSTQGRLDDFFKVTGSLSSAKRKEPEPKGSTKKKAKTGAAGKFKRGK
In short: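 Enzyme reagent 10 nM; cpds pinned; 15 min RT preinc.; substrate 50 nM final; reads t=0 and 15 min; no-enzyme buffer wells as neg. control; normalized data, 4-parameter Hill fit.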

Row | Compound | Potency [1] | Potency [2] | Potency [3] | Potency [4] | Potency [5] | Potency [6] | Potency [7] | Potency [8] | outcome [9] | outcome [10] | Potency [11] | Potency [12] | Potency [13] | Potency [14] | Potency [15] | outcome [16] | Potency [17] | Potency [18]
1 | CC(C)(C)c1cc(C=C(C#N)C#N)cc(C(C)(C)C)c1O | inactive | inactive | 2.33 µM (active) | 4.14 µM (active) | 2.51 µM (active) | 0.158 µM (active) | inactive | inactive | inactive | inactive | 1.85 µM (active) | 1.47 µM (active) | 10 µM (active) | – | – | – | – | –
2 | C[N+](C)(C)CC#CCN1CCCC1=O | inactive | inactive | inactive | inactive | inactive | inactive | inactive | inactive | inactive | inactive | inactive | inactive | – | inactive | inactive | inactive | inactive | –
3 | C=CCN1CC[C@]23c4c5ccc(O)c4O[C@H]2/C(=N/NC(=O)c2ccccc2)CC[C@@]3(O)[C@H]1C5 | inactive | inactive | inactive | inactive | inactive | inactive | inactive | inactive | – | inactive | – | – | – | inactive | – | inactive | inactive | –
4 | COc1ccc2[nH]cc(CCN)c2c1 | inactive | inactive | inactive | inactive | inactive | inactive | inactive | inactive | inactive | inactive | – | inactive | inactive | inactive | – | inactive | – | inactive
5 | C=CCN1C[C@@H](C)N([C@H](c2ccc(C(=O)N(CC)CC)cc2)c2cccc(OC)c2)C[C@@H]1C | inactive | inactive | inactive | inactive | inactive | – | inactive | inactive | inactive | inactive | 4.65 µM (active) | 5.22 µM (active) | inactive | inactive | – | – | – | –
